Screening data: PubChem, National Center for Advancing Translational Sciences (NCATS)
KB-V1 cytotox – kills drug-selected multidrug resistant KB-V1 cells. KB-V1 MDR cells viability, CellTiter-Glo, 72 h. 3.4% of 400,000 active. Potency, µM (highest dose often 46.1 µM), hits mostly cytotoxic. AID 1347076; also: % is scaled to controls: 0 for no effect and ±100 for the full control effect; nearly all actives have a fitted effect of over 60% in size
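Following 72 h at 37 degrees C with compound, KB-V1 cell viability was read by CellTiter-Glo luminescence, medium being phenol-red-free DMEM plus 10% FBS; concentration-response parameters came from normalized, curve-fitted qHTS data.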
HT1080-NT tox – kills 2HG-producing HT-1080-NT fibrosarcoma cells; Potency, µM (highest dose often 46.1 µM), for the others: top-dose activity, negative = less viability, usual class: cytotoxic; 1.6% of 360,000 active; HT-1080-NT fibrosarcoma viability, CellTiter-Glo ATP luminescence, 48 h; AID 686970;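 also: NT is the 2HG producing partner of a matched IDH1 knockdown line; 0% = DMSO-treated cells and -100% = media-only wells without cells; nearly all actives have a fitted effect of over 55% in size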
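Viability by CellTiter-Glo luminescence after 48 h compound exposure at 37C of HT-1080-NT cells (750/well, RPMI, 5% FBS). % activity scaled between DMSO wells and medium-only wells, then curve-fitted and categorized by curve class.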
MCF10A rerep – induces DNA re-replication in MCF 10a normal breast cells; MCF 10A DNA re-replication, Hoechst nuclear intensity, 48 h; Potency, µM (titrated, usually from 46.1 µM), for the others: at the top dose activity, positive = re-replication, most hits filed as activators; 2.9% of 350,000 active; also: % of control where 0% means no effect; nearly all actives have a fitted effect of over 50% in size
KB-3-1 cytotox – KB-3-1 parental cell cytotoxicity | KB-3-1 viability, CellTiter-Glo ATP luminescence, 72 h | Potency, µM (series often up to 46.1 µM), hits mostly cytotoxic | 1.4% of 400,000 active | AID 1347075; also: % is scaled to controls: 0 for no effect and ±100 for the full control effect; nearly all actives have a fitted effect of over 60% in size
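Cytotoxicity measured as CellTiter-Glo luminescence after 72 h at 37 C. Compound titrations were pinned onto drug-naive KB-3-1 parental adenocarcinoma cells grown in DMEM with 10% FBS, and normalized data fitted to concentration-response curves.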
HT1080 IDH1KD tx – HT-1080 IDH1 knockdown cell toxicity (counter line); HT-1080 IDH1 knockdown viability, ATP luminescence, 48 h; Potency, µM (doses to about 46.1 µM), for inactives: at the top dose activity, negative = toxicity, usual class: cytotoxic; 2% of 360,000 active;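 also: 0% = DMSO wells and -100% = cell-free medium wells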
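% activity derives from luminescence (CellTiter-Glo), normalised to DMSO and no-cell wells. HT-1080-IDH1KD cells, 750/well, had 48 h compound exposure at 37 °C.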
SW480 rerep – induces DNA re-replication in SW480 colon adenocarcinoma cells; SW480 DNA re-replication, Hoechst DNA content imaging, 48 h; Potency, µM (highest dose often 46.1 µM), without a hit: at the highest dose re-replication activation, hits mostly activators; 1.8% of 340,000 active; also: % of control where 0% means no effect; nearly all actives have a fitted effect of over 55% in size
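250 cells/well; 23 nL cpd via pin tool; 48 hr, 37 C, 5% CO2; Hoechst 40 min; imager read of total nuclear intensity, ex 405/em 500-530 nm.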
Numbers without * were called inactive; i = inactive; ? = inconclusive; . = not tested or not shown; [ ] = remark or other dose. An excerpt weighted towards active compounds, which were near 8% of everything screened. Calls follow the shape of the dose curve; as a rule, active = well fitted curve in the direction sought with a large enough effect; inconclusive = small, poorly fitted or top-dose-only effect, or another doubt; inactive = no such curve, though single readings can be large; an effect the other way counts as inactive or inconclusive. Potency is read from the fitted curve at half-maximal effect.

SMILES | KB-V1 cytotox | HT1080-NT tox | MCF10A rerep | KB-3-1 cytotox | HT1080 IDH1KD tx | SW480 rerep
O=c1c2cnn(-c3ccccc3)c2nc(-c2cccs2)n1-c1cccc(Cl)c1 | 10µM* | 3% | ? | ? | 0% | 6%
CCOC(=O)C(/C(C)=N/NC(=O)C1CC1c1ccccc1)C(C)C (stereo not drawn) | 16µM* | -1% | -2% | i | 0% | ?
CC1CCN(S(=O)(=O)c2ccc(NC(=O)CN3CCCC3)cc2)CC1 | i | -4% | 9.2µM* | i | -1% | -4%
Cc1ccc(N2CCN(Cc3nnc(-c4ccc5c(c4)OCO5)o3)CC2)c(C)c1 | i | . | . | i | . | .
O=C(O)c1ccccc1C(=O)Nc1cc(-c2ccccc2)[nH]n1 | i | 4% | 1% | i | 17% | -1%
CC(C(=O)NC1C=CS(=O)(=O)C1)N1C(=O)/C(=C/c2cccc(Cl)c2)SC1=S (stereo not drawn) | i | ? | ? | i | ? | 7%
O=C1c2cccc3c(Cl)ccc(c23)C(=O)N1O | i | 7.9µM* | 13% | i | -16% | 2%
CC(C)c1ccc(N2C(=O)CSC23C(=O)N(C)c2ccccc23)cc1 (stereo not drawn) | ? | . | . | i | . | .
Cc1ccc(C)c(N2CCN(C(=O)c3cc(C)nc4c3c(C)nn4-c3cccc(F)c3)CC2)c1 | i | . | . | i | . | .
COc1ccc(C2=[N+](C)CCn3cccc32)c(OC)c1 | i | -8% | ? | ? | ? | 0.52µM*
CC1(C)CC2(CC(c3ccccc3F)c3cc(Cl)c(O)cc3O2)NC(=S)N1 (stereo not drawn) | ? | ? | 4% | i | ? | 1%
COc1cccc(/C=N/n2c(-c3ccco3)nc3ccccc3c2=O)c1 | 2.6µM* | -9% | ? | i | -1% | ?
O=c1[nH]c(=S)c2[nH]cnc2[nH]1 | i | . | . | i | . | .
CCCCCCCCCNC(=O)[C@H](NC(=O)COc1ccccc1)[C@@H]1NC(C(=O)OC)C(C)(C)S1 (stereo partly drawn) | i | -5% | 6.5µM* | i | -8% | -35%
Cc1cccc(NC(c2ccccc2C)c2ccc3ccc(C)nc3c2O)n1 (stereo not drawn) | i | . | . | i | . | .
COc1ccc(NC(=O)CC2C(=O)N(C)C(=S)N2Cc2ccco2)cc1 (stereo not drawn) | i | -3% | -4% | i | 3% | -1%
Cc1c(Cl)ccc2sc(N3CCN(C(=O)c4ccco4)CC3)nc12 | ? | . | . | i | . | .
COc1ccc(NC(=S)Nc2ccc3nc(C)c(C)nc3c2)cc1 | i | 11% | 7% | i | 1% | -1%
Cc1ccc2oc(-c3ccc(C)c(NC(=S)NC(=O)c4cccs4)c3)nc2c1 | i | 13% | 10µM* | i | 10% | -6%
Cc1ccc2c(=O)n3c(nc2c1)C(Cc1ccccc1)NC(=O)c1cc2ccccc2cc1-3 (stereo not drawn) | ? | 6.5µM* | . | 12µM* | 5.8µM* | .
CCNC(=O)c1cc2c(c(-c3cccc(-c4ccccc4F)c3)n1)[C@H](CCO)N(C(=O)CC)C2 | 18µM* | ? | . | ? | ? | .
CC(C)=CCC/C(C)=C/CNC(=O)C[C@H]1C[C@H](C(=O)N2CCOCC2)[C@@]2(CCC3CCCC3)c3[nH]c4cc(CCC(=O)N(C)C)ccc4c3CCN2C1=O | i | -3% | 15µM* | i | 0% | ?
CCOC(=O)C1=C(C)NC(=O)NC1c1cccc(OC)c1OCc1ccccc1Cl (stereo not drawn) | 13µM* | -25% | ? | i | ? | 12%
CCCC(=O)Nc1nc2ccc(S(=O)(=O)N3CCCCC3)cc2s1 | ? | ? | ? | 13µM* | 4.1µM* | 3.7µM*
CN(C)S(=O)(=O)N1CCC(Oc2ccc(C(=O)N3CCCCCCC3)cc2)CC1 | 10µM* | -4% | 23% | ? | -4% | -2%
SMILES | KB-V1 cytotox | HT1080-NT tox | MCF10A rerep | KB-3-1 cytotox | HT1080 IDH1KD tx | SW480 rerep
COc1ccc(CCNS(=O)(=O)c2ccc(OC)c(OC)c2)cc1OC | i | 1% | ? | i | -4% | -22%
O=C(c1ccc2ccccc2n1)N1CCN(Cc2c(F)cccc2Cl)CC1 | i | -9% | ? | i | -4% | 7%
CCCCCC(=O)Nc1ccc2ccccc2c1 | i | -4% | ? | i | -2% | -1%
CCCc1cc(NCCN(C)C)n2c(nc3ccccc32)c1C#N | i | 2% | 18% | i | 5% | 2%
CCC(C)c1ccc(NC(=O)C2CCN(c3ncccn3)CC2)cc1 (stereo not drawn) | 18µM* | ? | 7% | ? | -13% | ?
C(=N\n1cnnc1)/c1cn(Cc2ccccc2)c2ccccc12 | 15µM* | -30% | ? | i | ? | -3%
CC(C)(C)CC(C)(C)NCC(O)COc1c(F)cc(Br)cc1F (stereo not drawn) | 21µM* | 21µM* | 0% | ? | 21µM* | ?
CCC/C(O)=C1\C(=O)CC(C)(C)CC1=Nc1ccc(OC)cc1OC | ? | ? | 21µM* | ? | 7.3µM* | 18µM*
Cc1cccc(C(=O)NC(=S)NNC(=O)c2ccc(Cl)cc2)c1 | ? | ? | ? | ? | 8.2µM* | 18%
CS(=O)(=O)N(CC(=O)N1CCN(c2ccccc2F)CC1)C1CCCCC1 | ? | -1% | 10% | i | -1% | 21%
Cc1ccc(NS(=O)(=O)c2ccc3[nH]c4c(c3c2)CCCCCC4)cc1 | i | . | . | ? | . | .
COc1cc2c(cc1OC)C(COc1ccc3c(C)cc(=O)oc3c1)N(C(=O)Cc1ccc(F)cc1)CC2 (stereo not drawn) | i | . | . | i | . | .
CCC(c1nnnn1Cc1ccco1)N(Cc1ccccc1OC)Cc1cc2cc(C)ccc2[nH]c1=O (stereo not drawn) | 13µM* | ? | ? | i | -6%[9.24 µM] | -6%
COc1cc2[nH]c(=O)n(Cc3ccc(C(=O)N4CCN(c5cc(Cl)ccc5C)CC4)cc3)c(=O)c2cc1OC | i | . | . | i | . | .
COc1ccc(NC(=O)c2c(NCc3ccc(C)o3)sc3c2CCC(C)C3)cc1 (stereo not drawn) | i | . | . | i | . | .
COc1ccc(-c2sc3cc4c(cc3c2C#CCO)OCO4)cc1 | i | -19% | ? | ? | -29% | ?
Fc1ccc(CNc2nc(-c3ccc(Cl)cc3)cc(C(F)(F)F)n2)cc1 | i | . | . | ? | . | .
Cc1cc2c(c(C)c1CCO[C@@H]1O[C@H](CO)[C@@H](O)[C@H](O)[C@H]1O)C(=O)[C@@H](C)[C@@H]2O | i | -1% | 18µM* | ? | 8% | -2%
Cc1ccc(CNC(=O)CCCn2c(=O)[nH]c3ccc(Br)cc3c2=O)cc1 | i | . | . | i | . | .
COCCn1c(SCCCC(=O)c2ccc(Br)cc2)nnc1-c1ccncc1 | 2.6µM* | -4% | 18% | 10µM* | -18% | 1%
O=C(Nc1ncc([N+](=O)[O-])s1)c1cccs1 | 16µM* | 23µM* | ? | ? | 21µM* | -66%
O=C(N/N=C/c1ccc(O)c2ncccc12)c1cccc(Br)c1 | ? | 23µM* | 18µM* | 2.6µM* | 18µM* | ?
